Measurements reported in PubChem BioAssay AID1347156 (National Center for Advancing Translational Sciences (NCATS), 2019).
Records with an inconclusive call do not appear. Calls of active or inactive are those of the source. The call rests on the fitted dose curve; in most records, active means well fitted cell-killing curve with a large enough effect; inconclusive means small, poorly fitted or top-dose-only effect; inactive means flat fitted curve, though single readings scatter.

Experiment: DAPI mCherry counterscreen qHTS for Zika virus inhibitors; further: nearly all actives have a fitted effect of over 55% in size
Conditions: Vero cells, DAPI nuclear count cytotoxicity, imaging 48-72 h, infected with Zika reporter virus, MOI 1; series mostly up to 32.6 µM; activity change, negative = cell loss: at the top concentration
Text: Assay Submitters (PI): Avindra Nath, Ph.D., National Institute of Neurological Disorders and Stroke (NINDS), Bethesda, MD Radhakrishnan Padmanabhan, Ph.D., Georgetown University (GU), Washington D.C. Zika Virus causes congenital defects, including microcephaly and is associated with Guillain-Barre syndrome, eningoencephalitis and myelitis in infected adult. […] Using a target-based approach, we hope to establish a screening paradigm to uncover novel, cell-active NS2B-NS3 protease (Zika Virus) specific inhibitors from NCATS' collection of small molecules using qHTS. […] Four assay panel was created to identify potential Zika Virus inhibitors. Namely, (1) GU unlinked NS2B-NS3 AMC tagged protease qHTS, (2) GU unlinked NS2B-NS3 Rhodamine tagged protease qHTS, (3) NINDS linked NS2B-NS3 AMC tagged protease qHTS, (4) NINDS linked NS2B-NS3 Rhodamine tagged protease qHTS. Active compounds were re-acquired and re-screened to confirm inhibition. Inhibitors were further screened against various confirmatory and counterscreens in dose response format. […] A DAPI (mCherry counterscreen) which determine Vero cell cytotoxicity was used to exclude false positive compounds. […] Early Translation Branch (ETB) National Center for Advancing Translational Sciences (NCATS), Rockville, MD National Institute of Health (NIH), Bethesda, Maryland
384 well ZIKV-mCherry & mCherry DAPI counterscreen: We have developed a new orthogonal imaging assay in 384-well plate format, which uses recombinant virus ZIKV-mCherry in Vero cells. Briefly, 30 microL of Vero cells derived from a green monkey cell line, were dispensed by Multidrop Dispenser into a clear solid bottom black 384 well plate (ultracarrier, Perkin Elmer LifeSciences) at a concentration of 5,000 cells per well. The plate was incubated overnight in a CO2 incubator at 37 degrees C. Compounds were delivered as a 126 nL DMSO solution by Kalypsys pintool transfer. Following compound transfer, 10 microL of ZIKV-mCherry was added at an MOI of 1 and incubated in a CO2 incubator for 48-72 hrs at 37 degrees C. After sufficient incubation of infected cells in test plates, 8 microL of 32% PFA was dispensed into assay plates to fix cells and incubated for 20 min at room temperature. Plates were washed 3 times with PBS using BioTek EL406 microplate washer/dispenser. After washing, 30 microL of PBS with 0.01% TX-100 containing Hoechst dye was dispensed into the each well of the plates for nuclear staining. 384-well plates were imaged on an automated, widefield high content imager (INCell 2200, GE Healthcare) using a 10x/0.45 NA lens and standard DAPI (nuclear stain) and mCherry (cy5) excitation and emission filters. The TIFFs were quantitated using the canned Multi Target Analysis protocol (GE Investigator Workstation software v3.7.2). Briefly, nuclei from the DAPI channel were identified using top hat segmentation and a sensitivity setting of 96 and minimum size area of 35 microm2. A recombinant Zika viral infection was monitored in the Cy5 channel (cells) using a 2 microm collar dilation from the nuclear bitmap. mCherry objects with an average nuclear RFU intensity above 450 (3 stdev above mean negative control wells) were considered "mcherry positive" and data was analyzed by percent infection rate.
On the % scale 0 is the no-effect control and ±100 the full control effect; potency means the concentration at half of the fitted maximal effect.

| Compound | Potency | activity change, negative = cell loss |
| --- | --- | --- |
| O=C(O)Cc1cccc(OCCCN(Cc2cccc(C(F)(F)F)c2Cl)CC(c2ccccc2)c2ccccc2)c1 | 15.8 µM (active) | – |
| CCc1oc2ccccc2c1C(=O)c1cc(Br)c(O)c(Br)c1 | 11.2 µM (active) | – |
| O=C(Nc1ccc(Oc2ccc(Cl)cc2)c(Cl)c1)c1cc(I)cc(I)c1O | 10 µM (active) | – |
| CCOC(=O)c1ccc(N2C(=O)c3n[nH]c(-c4cccs4)c3C2c2ccc(Cl)cc2Cl)cc1 (stereo not given) | 11.2 µM (active) | – |
| O=C(O)c1ccccc1-c1c2cc(I)c(=O)c(I)c-2oc2c(I)c(O)c(I)cc12 | – | -8.64% (inactive) |
| Oc1c(Cl)cc(Cl)c(Cl)c1Cc1c(O)c(Cl)cc(Cl)c1Cl | 31.6 µM (active) | – |
| O=C(O)C(Cc1cc(I)c(O)c(I)c1)c1ccccc1 (stereo not given) | 4.47 µM (active) | – |
| O=C(Nc1ccc(S(=O)(=O)Nc2nccs2)cc1)C(c1ccccc1)c1ccccc1 | – | -27.2% (inactive) |
| COc1cc2c(c(O)c1OC/C=C(\C)CC/C=C(/C)CCC=C(C)C)CN(C(CCC(=O)O)C(=O)O)C2=O (stereo not given) | 7.94 µM (active) | – |
| CN(C)CC[C@H](CSc1ccccc1)Nc1ccc(S(=O)(=O)NC(=O)c2ccc(N3CCN(Cc4ccccc4-c4ccc(Cl)cc4)CC3)cc2)cc1[N+](=O)[O-] | 5.01 µM (active) | – |
| O=S(=O)(Nc1ccc(Cl)cc1)c1ccc(NS(=O)(=O)c2ccc3c(c2)OCCO3)cc1 | 31.6 µM (active) | – |
| CCOc1ccc(C(=O)Nc2cccc(C(=O)OCc3cc(=O)n4nc(C5CC5)sc4n3)c2)cc1 | 11.2 µM (active) | – |
| N#C/C(=C\c1ccc(-c2ccc(Cl)c(C(=O)O)c2)o1)c1nc2ccccc2[nH]1 | – | -14.4% (inactive) |
| O=C1NC(=O)c2cc(Nc3ccccc3)c(Nc3ccccc3)cc21 | 31.6 µM (active) | – |
| O=S(=O)(Nc1cc(Cl)c(Oc2cnc3ccccc3c2)c(Cl)c1)c1ccc(Cl)cc1Cl | 12.6 µM (active) | – |
| O=C(O)c1cccc(-c2ccc(-c3cn(C(=O)N4CCCCC4Cc4ccccc4)nn3)cc2)c1 (stereo not given) | 35.5 µM (active) | – |
| O=C(O)c1cnn(-c2nc3cc(OC(F)(F)F)c(Cl)cc3[nH]2)c1 | – | -7.21% (inactive) |
| COc1ccc(C(=O)Nc2ccc(C(=O)OCc3cc(=O)n4nc(C(C)C)sc4n3)cc2)cc1 | – | -5.33% (inactive) |
| O=c1oc2ccccc2cc1-c1nnc(Nc2ccc(Cl)cc2Cl)s1 | – | -17.8% (inactive) |
| CC(=O)Oc1cc2c(c(C)c1OC(C)=O)CC=C1[C@@]2(C)CC[C@@]2(C)[C@H]3C[C@](C)(C(=O)O)CC[C@]3(C)CC[C@]12C | 2.82 µM (active) | – |

| Compound | Potency | activity change, negative = cell loss |
| --- | --- | --- |
| O=C(Nc1ccc(S(=O)(=O)N2CCOCC2)cc1)c1cc(Cl)ccc1NS(=O)(=O)c1ccc(Cl)s1 | 15.8 µM (active) | – |
| O=C(O)c1ccc(CCCc2ccc(OCCc3ccc(F)cc3)cc2)o1 | 31.6 µM (active) | – |
| NC(=O)c1ccc2nc(-c3ccc(Oc4ccc(Cl)cc4)cc3)[nH]c2c1 | 31.6 µM (active) | – |
| O=C(O)CSc1nc2ccc(NC(=O)COc3ccc(Cl)cc3)cc2s1 | – | -7.1% (inactive) |
| O=C(O)c1ccc(C2Nc3ccccc3-c3nnc(SCc4ccc(Cl)cc4)nc3O2)cc1 (stereo not given) | – | -17% (inactive) |
| Cc1cc(NC(=O)c2ccc(Cl)c(Cl)c2)ccc1-c1cc2ccccc2oc1=O | 15.8 µM (active) | – |
| Cc1ccc(C(=O)Nc2ccc(S(=O)(=O)O)c3cc(S(=O)(=O)O)cc(S(=O)(=O)O)c23)cc1NC(=O)c1cccc(NC(=O)Nc2cccc(C(=O)Nc3cc(C(=O)Nc4ccc(S(=O)(=O)O)c5cc(S(=O)(=O)O)cc(S(=O)(=O)O)c45)ccc3C)c2)c1 | – | -11.1% (inactive) |
| CC[C@H](C)[C@H]1O[C@]2(CC[C@@H]1C)C[C@@H]1C[C@@H](C/C=C(\C)[C@@H](O[C@H]3C[C@H](OC)[C@@H](O[C@H]4C[C@H](OC)[C@@H](O)[C@H](C)O4)[C@H](C)O3)[C@@H](C)/C=C/C=C3\CO[C@@H]4[C@H](O)C(C)=C[C@@H](C(=O)O1)[C@]34O)O2 | 8.91 µM (active) | – |
| O=c1c(O)c(-c2ccc(O)c(O)c2)oc2cc(O)ccc12 | – | -17.3% (inactive) |
| Cc1cc(S(=O)(=O)Nc2ccc(C(=O)O)cc2)c(C)c(S(=O)(=O)c2ccc(Cl)cc2)c1 | – | -10.7% (inactive) |
| Cc1ccccc1NC(=O)Nc1ccc(CN2C(=O)N([C@@H](CC(C)C)C(=O)N[C@@H](CC(=O)O)c3ccccc3)C(=O)C2(C)C)cc1 | 7.08 µM (active) | – |
| N#Cc1ccc(N2N=C3c4ccc(C(=O)O)cc4CC[C@@H]3[C@@H]2C2CCCC2)cc1Cl | 4.47 µM (active) | – |
| O=C(NCc1ccc(Oc2ccccc2)cc1)c1nc(-c2cc(Br)c(O)c(Br)c2)no1 | 8.91 µM (active) | – |
| Nc1c(N=Nc2ccc([N+](=O)[O-])cc2)c(S(=O)(=O)O)cc2cc(S(=O)(=O)O)c(/C=C/c3ccccc3)c(O)c12 | – | -17.4% (inactive) |
| Cc1cc(CN2CCN(c3c(Br)cnc4nc(-c5ccc(N6CCN(C)CC6)cc5)[nH]c34)CC2)no1 | 10 µM (active) | – |
| CNC(=O)c1cc(Oc2ccc(NC(=O)Nc3ccc(Cl)c(C(F)(F)F)c3)cc2)ccn1 | 4.47 µM (active) | – |
| O=C(O)CCc1ccc(-c2ccc(Cl)cc2)n1-c1cccc(C(F)(F)F)c1 | 25.1 µM (active) | – |
| CCC(C)CCCCC(=O)NC(CCNCS(=O)(=O)O)C(=O)NC(C(=O)NC(CCNCS(=O)(=O)O)C(=O)NC1CCNC(=O)C(C(C)O)NC(=O)C(CCNCS(=O)(=O)O)NC(=O)C(CCNCS(=O)(=O)O)NC(=O)C(CC(C)C)NC(=O)C(CC(C)C)NC(=O)C(CCNCS(=O)(=O)O)NC1=O)C(C)O (stereo not given) | – | 9.56% (inactive) |
| O=C(O)C1(Cc2cccc(Nc3nccs3)n2)CCC(Oc2cccc(Cl)c2F)CC1 (stereo not given) | 17.8 µM (active) | – |
| CC(C)=CCCC1(C)C=Cc2c(O)c3c(c(CC=C(C)C)c2O1)OC12C(=CCCC1C(C)(C)O[C@@]2(C/C=C(\C)C(=O)O)C(=O)O)C3=O (stereo not given in full) | 15.8 µM (active) | – |
